The sample as a whole holds a higher share of hits than the screen did.
Pf Dd2 inh: blocks in vitro growth of P. falciparum Dd2. P. falciparum Dd2 growth, SYBR Green, 72 h. Potency, µM (doses to about 28.9 µM), actives largely listed as inhibitors. hit rate 4.3% among 120,000. AID 1347417; active means well fitted inhibition curve with a large enough effect; further: nearly all actives have a fitted effect of over 65% in size
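Infected erythrocytes (Dd2, 0.3% parasitemia, 2.5% hematocrit final) are added to compound in RPMI-1640/Albumax II medium, grown 72 h at 37C in low oxygen, then lysed with saponin/Triton-X containing SYBR Green and read by fluorescence.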
Large screens that a line does not name were inactive.

COc1cc2c(cc1OC)C(CNC(=O)CC(C)C)N(C(=O)Nc1cccc(F)c1)CC2 (stereo not drawn)	none
COc1ccc(-c2cc([C@H]3CN4CC[C@H]3C[C@@H]4COC(=O)NC(C)C)n(C)n2)cc1OC	none
CN1CC(=O)N(C2CCCNC2)Cc2c1ncnc2N1CCN(Cc2ccccc2)CC1 (stereo not drawn)	none
CS(=O)(=O)c1ccc(O[C@H]2COCCN(Cc3cccnc3)C2)cc1	none
O=C(CC1=C2CCCCC2NC1=O)NCC1CC1 (stereo not drawn)	none
Cc1nc(-c2cccs2)cc([C@H]2CN3CC[C@H]2C[C@@H]3COC(=O)Nc2cccc(C(F)(F)F)c2)n1	Pf Dd2 inh 7.9µM
COC(=O)[C@@H]1Cc2ncn(C(C)C)c2CN1S(=O)(=O)c1cccs1	none
Cc1ccc(NC(=O)N2CCC(Cc3nncn3Cc3ccccc3)C2)cc1C (stereo not drawn)	none
NCc1cccc(-c2cc(C(F)(F)F)ccc2Cl)c1	Pf Dd2 inh 10µM
O=C(O)c1cccc(-c2cc(C(F)(F)F)ccc2Cl)c1	none
Cc1nc(N2CCC(NC(=O)c3ccccn3)CC2)cc(C(F)(F)F)n1	none
CCCCC(Sc1nc2cc3c(cc2c(=O)n1CCCC(=O)NCc1ccc(OC)cc1)OCO3)C(=O)OCC (stereo not drawn)	Pf Dd2 inh 7.9µM
COCCOC1CCOC2(CCN(C(=O)NCc3ccc(C)cc3)CC2)C1 (stereo not drawn)	none
Cc1ccc(Cl)cc1N1CCN(C(=O)C2CCCN(Cc3nc(-c4cccc(Cl)c4)oc3C)C2)CC1 (stereo not drawn)	none
Cc1noc(-c2cn(C3CCCN(C(=O)c4ccccc4)C3)nn2)n1 (stereo not drawn)	none
O=C(NCCN1CCN(c2ccccc2F)CC1)C1COc2ccccc2C1 (stereo not drawn)	none
Cc1cc(=O)n(CC(=O)Nc2ccc3c(c2)OCCO3)c(-c2ccc(Cl)cc2)n1	none
CN(C)C(=O)c1ccc(-c2nnc3ccc(NC(=O)C4CCC4)cn23)cc1	Pf Dd2 inh 4µM
O=C1CCN(S(=O)(=O)c2ccc3c(c2)OCCO3)CCCC(CO)CCN1 (stereo not drawn)	none
Cc1ccc(NC(=O)CN2C(=O)c3ccccc3Sc3ccc(C(=O)N4CCOCC4)cc32)cc1C	none
NCc1ccc(Oc2ccc(F)c(Cl)c2)cc1	none
Cc1ccc(NC(=O)C2(CCO)CCN(c3ncccn3)C2)cc1 (stereo not drawn)	none
O=C1CC2CCN(Cc3ccc(F)c(F)c3F)CC2CCN1 (stereo not drawn)	none
CCOc1ccc(C(=O)NCC(c2ccc3c(c2)OCO3)N2CCN(c3ccc(F)cc3)CC2)cc1 (stereo not drawn)	Pf Dd2 inh 11µM
COc1ccc2c(c1)C1(CCN(S(=O)(=O)c3ccc4c(c3)CC(=O)N4C)C1)C(=O)N2C (stereo not drawn)	Pf Dd2 inh 2.5µM
COc1ccc(NC(=O)c2ccc(-c3nnc4ccc(NC(=O)C5CCC5)cn34)cc2)cc1	Pf Dd2 inh 1µM
COCCn1c(SCC(=O)c2c[nH]c3ccccc23)nc2cc(C(=O)NC(C)C)ccc2c1=O	none
COc1ccc(OC)c(S(=O)(=O)N2CCCC(Cn3c(C)nc4cccnc43)C2)c1 (stereo not drawn)	none
CCn1c(CN2CCC(C)CC2)nc2cc(NC(=O)c3ccc([N+](=O)[O-])cc3)ccc21	none
COc1ccccc1N1CCN(C(=O)C2CCN(S(=O)(=O)c3cccc4nonc34)CC2)CC1	none
Cn1cccc1CN1CC[C@@H]2C(=O)NCCCCCCN(Cc3ccncc3)[C@@H]2C1	Pf Dd2 inh 6.3µM
COc1ccc(-c2nc3sc(CCNC(=O)Cc4ccc(Cl)cc4)c(C)n3n2)cc1	none
O=C(c1cn(Cc2ccc(Cl)cc2)nn1)N1CCCC(OCc2cccnc2)C1 (stereo not drawn)	none
CCOc1ccc(C2NC(=O)N(Cc3nncn3C(C)C)C3=C2C(=O)OC3)cc1 (stereo not drawn)	none
O=C(N[C@@H]1CN(Cc2cc(F)cc(F)c2)C[C@H]1CO)c1ccccc1	Pf Dd2 inh 10µM
Cc1cc(Br)ccc1NC(=O)c1c(C)oc2ncnc(N3CCCCC3)c12	none
CC(C)Oc1ccc(CNC(=O)C2Cn3cccc3C(=O)N2C)cc1 (stereo not drawn)	none
O=C(c1ccc2c(c1)N(Cc1cccc(F)c1)C(=O)c1ccccc1S2)N1CCCC1	none
COc1ccc(-c2nc3sc(CCNC(=O)c4ccc(Br)o4)c(C)n3n2)cc1	Pf Dd2 inh 8.9µM
CC(C)C(=O)NCC(c1ccc2c(c1)OCO2)N1CCN(c2ccccc2)CC1 (stereo not drawn)	none
CCS(=O)(=O)Nc1ccc(C2(C(=O)NCc3cccnc3)CCCCC2)cc1	none
COc1ccc(CNC(=O)[C@@H]2CCC[C@@H](NC(=O)C3CCOCC3)CN(C)C(=O)C2)cc1	none
Cc1ccc(NC(=O)c2c(C)oc3ncnc(N4CCCCC4)c23)cc1Cl	none
